Assay results as given in PubChem BioAssay (NCI).
About 83,000 compounds went through this panel and 20% of them were active in at least one assay; those are over-represented in the sample as a whole.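 96-well plates, one dose, 48 hours. Percent growth reported; active if below 10.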 Unmarked numbers belong to inactive results. Activity calls are given as the source filed them.

How the values were obtained:
Assay in all cases: NCI-60 one-dose screen, 48 h (100 = growth as untreated, 0 = no growth, -100 = all killed)
Conditions in all cases: 10 µM
NCI-H23 lung = test system: NCI-H23 lung
NCI-H226 lung = test system: NCI-H226 lung
NCI-H322M lung = test system: NCI-H322M lung
HOP-62 NSCLC = test system: HOP-62 NSCLC
NCI-H460 lung = test system: NCI-H460 lung
HOP-92 NSCLC = test system: HOP-92 NSCLC
NCI-H522 lung = test system: NCI-H522 lung
A549/ATCC NSCLC = test system: A549/ATCC NSCLC
786-0 renal = test system: 786-0 renal
COLO 205 colon = test system: COLO 205 colon
DU-145 prostate = test system: DU-145 prostate
K-562 leukemia = test system: K-562 leukemia
MALME-3M melanoma = test system: MALME-3M melanoma
MDA-MB-231 breast = test system: MDA-MB-231 breast
RXF 393 renal = test system: RXF 393 renal
SF-268 CNS = test system: SF-268 CNS
SF-295 CNS = test system: SF-295 CNS
SF-539 CNS = test system: SF-539 CNS
UACC-257 melanoma = test system: UACC-257 melanoma
M14 melanoma = test system: M14 melanoma

Structure (SMILES)	growth (NCI-H23 lung)	growth (NCI-H226 lung)	growth (NCI-H322M lung)	growth (HOP-62 NSCLC)	growth (NCI-H460 lung)	growth (HOP-92 NSCLC)	growth (NCI-H522 lung)	growth (A549/ATCC NSCLC)	growth (786-0 renal)	growth (COLO 205 colon)	growth (DU-145 prostate)	growth (K-562 leukemia)	growth (MALME-3M melanoma)	growth (MDA-MB-231 breast)	growth (RXF 393 renal)	growth (SF-268 CNS)	growth (SF-295 CNS)	growth (SF-539 CNS)	growth (UACC-257 melanoma)	growth (M14 melanoma)
COc1ccc(-c2nnc(SCC(=O)c3ccccc3)o2)cc1	91.2%	97.5%	107%	84.5%	105%	89.2%	83.9%	98.1%	79.4%	107%	102%	92.3%	104%	99.3%	94.2%	102%	101%	98.8%	89.4%	101%
O=C1/C(=C/c2ccc(O)cc2)Cc2ccc(Cl)cc21	69.5%	68.1%	84.9%	95.3%	84.4%	77.3%	-38.8% (active)	85.9%	92.2%	120%	111%	81.8%	106%	61.5%	59.7%	95.9%	92.3%	82.6%	86%	82.5%
O=C(Nc1cccc(C(F)(F)F)c1)C(Cl)Cl	94.1%	101%	87.5%	96.5%	102%	81.7%	98.2%	98%	101%	101%	98.3%	102%	94.7%	127%	104%	99.4%	90.4%	93.8%	98%	98.8%
N#CN1CC[C@H](C(=O)Nc2ncc(-c3ccncc3)s2)C1	-22% (active)	-9.42% (active)	11.1%	-7.49% (active)	3.58% (active)	-0.157% (active)	-37.8% (active)	-32.4% (active)	5.77% (active)	-55.4% (active)	8.45% (active)	3.89% (active)	-19.4% (active)	2.16% (active)	-58.8% (active)	5.17% (active)	4.53% (active)	-20.7% (active)	-19.4% (active)	1.13% (active)
FC(F)(F)c1ccc(-c2cnc(Br)nc2NC2CCCCCC2)cc1	33.1%	53.1%	78.2%	53.5%	28.6%	-21.4% (active)	7.77% (active)	28.8%	54.6%	25.1%	74.9%	10.6%	-42.4% (active)	62.4%	52.7%	43.6%	-33.2% (active)	82.4%	-1.23% (active)	23.1%
CCCCC(=O)N(c1ccc(Nc2c3ccccc3nc3cc([N+](=O)[O-])ccc23)cc1)S(C)(=O)=O	81.8%	71.3%	82.1%	56%	14%	39.2%	50.7%	34%	74.3%	88.1%	26.3%	64.3%	92.7%	84.6%	75.8%	53%	34.4%	79.8%	79.8%	92.9%
Cc1ccccc1C1=N[C@@H](Cc2ccccc2)C(=O)c2c(nc3ccccn23)N1	95.3%	98.9%	106%	93.4%	103%	90.5%	121%	91.7%	101%	107%	113%	113%	109%	104%	105%	104%	96.5%	99.4%	87.3%	102%
Brc1ccc(-c2cn3ccnc3c(-c3ccc(Br)cc3)n2)cc1	59.8%	70.6%	86.7%	33.2%	16.8%	55.8%	-14.9% (active)	31.9%	57.8%	7.83% (active)	72.7%	16.8%	39.5%	46.5%	47%	56.9%	30.6%	52.5%	67.4%	20.1%
O=C(N/N=C\c1cc(Cl)ccc1O)c1ccncc1	46%	31.6%	59.5%	55.7%	25.3%	47.5%	11.7%	79.8%	19.1%	23.7%	48.3%	39.1%	80%	56%	57.4%	37.5%	77.2%	63.6%	53.7%	47.6%
Clc1ccc(-c2nc(-c3cccs3)cn3ccnc23)cc1	71.1%	72%	97.4%	57.7%	81.3%	81.5%	28%	57.4%	99.8%	71.1%	94.7%	26.1%	86%	66.5%	86.7%	82.8%	81.9%	76.7%	70.2%	61.5%
N#Cc1cnc2ccc(NCc3cnc[nH]3)cc2c1Nc1ccc(F)c(Cl)c1	78.8%	88.2%	1.96% (active)	94.3%	62.5%	51.9%	10.2%	70.9%	65.7%	96.9%	39.5%	66.8%	110%	78%	52.8%	63.2%	94.4%	92.1%	84.3%	72.1%
NC1CCC(Nc2nc(NCc3ccc(-c4ccco4)nc3)c3ncn(C4CCCC4)c3n2)CC1 (stereo not given)	-18.1% (active)	-18.6% (active)	21.4%	-17.1% (active)	4.97% (active)	-16.3% (active)	-70.6% (active)	3.69% (active)	8.51% (active)	-62.7% (active)	6.46% (active)	2.46% (active)	-40.6% (active)	3.81% (active)	-50.5% (active)	0.711% (active)	0.17% (active)	-25.7% (active)	-8.84% (active)	-23.5% (active)
O=C(Nc1cccc(F)c1)Nc1cccc(Cl)c1	89.8%	102%	94.8%	99.6%	56%	76.7%	90.5%	74.7%	94.2%	93.6%	65.8%	10.9%	84.6%	80.7%	104%	80.4%	92.7%	105%	87.7%	100%
